According to PubChem BioAssay (NCI):
This is part of a sample that, as a whole, favours compounds with a hit. Of some 79,000 tested, about 15% had one in any assay. A number with no mark means an inactive call. Calls of active or inactive are those of the source. Cut-off read from the data, not from the text of the source: active = growth inhibition above about 70%; inactive = the rest. Where a SMILES comes first, the peptide text is derived from it.

Test: NCI Yeast Anticancer Drug Screen. Data for the mec2-1 strain (AID 157)
Settings: S. cerevisiae mec2-1 strain, at 50.0 µM, stronger effect = higher value
How it was run: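 Yeast mec2-1 mutant treated with compound. Readout: growth inhibition vs vehicle controls.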

Structure (SMILES) | growth inhibition
CCOC1=C/C(=N\NC(N)=O)CCC1 | 7.2%
CCSc1cccc(C(=O)O)c1 | -2.9%
NC(=O)N/N=C1\CCCC(OC(=O)c2ccccc2)CC1 (stereo unspecified) | -27.7%
CS(=O)(=O)OC1COCOC1C1OCOCC1OS(C)(=O)=O (stereo unspecified) | 1.35%
CCCCCCCCCCCCCCCC/C(C(=O)OC)=C(/O)C(=O)OCC | -12.1%
CC(=O)OC1CCC2(C)C(CCC3(C)C2CCC2C4C5OC(=O)C4(CCC5(C)C)CCC23C)C1(C)C (stereo unspecified) | -23.9%
CCOC(CN(C)C)OCC | 6.95%
NS(=O)(=O)c1ccc(N2C(=O)C3C(C2=O)C2(Cl)C(Cl)=C(Cl)C3(Cl)C2(Cl)Cl)cc1 (stereo unspecified) | -6.95%
Nc1nc(N)c(N=Nc2ccc(S(=O)(=O)O)cc2)c(N)n1 | -5.3%
CC(=O)N(C)C | -2.05%
N#CCCOCC(OCCC#N)C(OCCC#N)C(OCCC#N)C(COCCC#N)OCCC#N (stereo unspecified) | -14.6%
O=S(=O)(O)C(O)c1ccccc1 (stereo unspecified) | -2.85%
O=C(Nc1ccc2c(c1)Cc1cccc(F)c1-2)C(F)(F)F | -1.45%
COc1ccc(Br)cc1C1SCC(=O)N1c1nncs1 (stereo unspecified) | 7.7%
CCOC(=O)c1ccc(-c2ccccc2)cc1 | -28.9%
OC(Cc1cccnc1)(c1ccccc1)c1ccccc1 | -40.4%
CC(CCC(=O)O)[C@H]1CCC2[C@@H]3CC[C@@H]4CC(O)CC[C@]4(C)C3CC[C@@]21C (stereo partly specified) | -18.1%
O=C(NO)c1ccccc1O | 21%
CC(C)NC(=O)N(C(=O)C(F)(F)F)C(C)C | 7.45%
CCN(CC)CCN(CCN(CC)CC)c1c(OC)cccc1OC | -13.2%
Cc1cc(C)c(C)c(C(=O)OC(C)C)c1C | -9.7%
CCOC(=N)Cc1ccccc1 | 21.1%
Cc1cc(C)c(N(C)C(=O)CCC(=O)O)c(Br)c1 | -3.05%
COc1ccc(NC(=S)NN)cc1 | -7.75%
NNC(=O)C1CCC(=O)N1S(=O)(=O)c1ccccc1 (stereo unspecified) | -12.1%
COc1cc(C2c3cc4c(cc3OC(NNC(N)=S)C2C)OCO4)cc(OC)c1OC (stereo unspecified) | -17.4%

Test: NCI Yeast Anticancer Drug Screen. Data for the sgs1 mgt1 strain (AID 161);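 note: 0% = growth of cultures given vehicle only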
Settings: S. cerevisiae sgs1 mgt1 strain, at 50.0 µM, stronger effect = higher value
How it was run: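 Read-out: growth inhibition vs vehicle controls. Cells: mutant yeast strain deficient in DNA damage repair.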

Structure (SMILES) | growth inhibition
CCOC(=O)NC(C)=O | 14.1%
Cc1n[nH]c(=S)n1NC=O | -4.7%
CCCC(C)C(=O)O (stereo unspecified) | 4%
CCCCCCCCCCCCCCCCCCNC1=C(C)C(=O)C(NCCCCCCCCCCCCCCCCCC)=C(OCC)C1=O | -0.85%
COc1cc(O)c(C(=O)CC(C)=O)c(OC)c1 | -3.7%
Cc1ccc(C(=O)c2c[nH]c(=O)[nH]c2=O)cc1 | -6.7%
CC(=O)c1cc2c(Br)cccc2oc1=O | -32.5%
CC1N=C(c2ccccc2)SC1C (stereo unspecified) | -24.9%
C/C(=N\N=C(\Cc1ccccc1)c1ccccc1)c1ccccc1 | -11.6%
CC(C)CC(NC(=O)C(CCC(=O)O)NC(=O)CNC(=O)CNC(=O)C(CO)NC(=O)C(CC(C)C)NC(=O)C(NC(=O)C(CO)NC(=O)C(C)NC(=O)C(CCCNC(=N)N)NC(=O)C(C)NC(=O)CN)C(C)C)C(=O)NC(CC(=O)O)C(=O)NC(CCCNC(=N)N)C(=O)NC(Cc1c[nH]c2ccccc12)C(=O)NC(Cc1ccc(O)cc1)C(N)=O (stereo unspecified) (H-GARASVLSGGELDRWY-NH2; configuration not given here) | 3.25%
COc1ccc(C(C)=O)cc1CCCOC(C)=O | -7.5%
COCc1ccc(C(C)(C)CC(C)(C)C)cc1 | -0.1%
CSc1nc(NN)c([N+](=O)[O-])c(SC)n1 | 1.2%
O=c1oc2c(ccc3ccccc32)c(O)c1-c1cccc2ccccc12 | 99.5% (active)
CCOC1=C/C(=N\NC(N)=O)CCC1 | -1.1%
CCSc1cccc(C(=O)O)c1 | -3.4%
NC(=O)N/N=C1\CCCC(OC(=O)c2ccccc2)CC1 (stereo unspecified) | -16.8%
CS(=O)(=O)OC1COCOC1C1OCOCC1OS(C)(=O)=O (stereo unspecified) | 10.5%
CCCCCCCCCCCCCCCC/C(C(=O)OC)=C(/O)C(=O)OCC | -3.65%
CC(=O)OC1CCC2(C)C(CCC3(C)C2CCC2C4C5OC(=O)C4(CCC5(C)C)CCC23C)C1(C)C (stereo unspecified) | -17.1%

Structure (SMILES) | growth inhibition
CCOC(CN(C)C)OCC | 4.1%
NS(=O)(=O)c1ccc(N2C(=O)C3C(C2=O)C2(Cl)C(Cl)=C(Cl)C3(Cl)C2(Cl)Cl)cc1 (stereo unspecified) | 3.25%
Nc1nc(N)c(N=Nc2ccc(S(=O)(=O)O)cc2)c(N)n1 | 4.25%
CC(=O)N(C)C | 12.9%
N#CCCOCC(OCCC#N)C(OCCC#N)C(OCCC#N)C(COCCC#N)OCCC#N (stereo unspecified) | -13.2%
O=S(=O)(O)C(O)c1ccccc1 (stereo unspecified) | -8.85%
O=C(Nc1ccc2c(c1)Cc1cccc(F)c1-2)C(F)(F)F | 2.9%
COc1ccc(Br)cc1C1SCC(=O)N1c1nncs1 (stereo unspecified) | 26.8%
CCOC(=O)c1ccc(-c2ccccc2)cc1 | -14.7%
OC(Cc1cccnc1)(c1ccccc1)c1ccccc1 | -16.7%
CC(CCC(=O)O)[C@H]1CCC2[C@@H]3CC[C@@H]4CC(O)CC[C@]4(C)C3CC[C@@]21C (stereo partly specified) | -13.8%
O=C(NO)c1ccccc1O | -14.8%
CC(C)NC(=O)N(C(=O)C(F)(F)F)C(C)C | -4.6%
CCN(CC)CCN(CCN(CC)CC)c1c(OC)cccc1OC | 9.25%
Cc1cc(C)c(C)c(C(=O)OC(C)C)c1C | 3.35%
CCOC(=N)Cc1ccccc1 | 4.6%
Cc1cc(C)c(N(C)C(=O)CCC(=O)O)c(Br)c1 | -13.2%
COc1ccc(NC(=S)NN)cc1 | 18.9%
NNC(=O)C1CCC(=O)N1S(=O)(=O)c1ccccc1 (stereo unspecified) | -22%
COc1cc(C2c3cc4c(cc3OC(NNC(N)=S)C2C)OCO4)cc(OC)c1OC (stereo unspecified) | 2.5%
